Compounds with a hit are over-represented: about 4.5% of the library has one in this group of screens.
HTT-AS promoter – Primary qHTS for Identification of Small Molecule Activators of Huntingtin-Antisense Promoter Activity; HEK293 HTT-AS promoter firefly luciferase reporter, 24 h; response scale: percent change from vehicle, -100% = no light; Potency, µM (highest dose often 57.5 µM), inactives show at the highest dose activity change, positive = activation, hits mostly activators; 48,000 tested, 0.24% active; also: potency is read from the fitted curve at half-maximal effect; nearly all actives have a fitted effect of over 55% in size
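Quantitative HTS used concentration series of up to 57.5 uM final on HEK293 luciferase reporter cells, 24 h at 37 degrees C. Readout was Dual-Glo firefly luminescence.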
HTT prom inh – Primary qHTS for Identification of Small Molecule Inhibitors of Huntingtin Promoter Activity. HEK293 HTT promoter firefly luciferase reporter, 24 h. Potency, µM (doses to about 57.5 µM), for the others: at the highest dose activity change, negative = inhibition, usual class: inhibitors. 48,000 tested, 0.93% active. AID 1508623, 2021; also: potency is read from the fitted curve at half-maximal effect; nearly all actives have a fitted effect of over 50% in size
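HEK293 Fluc reporter, 2,500 cells/well, 24 h pre-culture; cpds up to 57.5 uM final, 24 h 37 degrees C; Dual-Glo, 10 min RT; normalized vehicle = 0%, zero RLU = -100%.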
NTMT1 inh – Primary qHTS for Inhibitors of N-terminal methyltransferase 1 (NTMT1): MTaseGlo Assay | Potency, µM (top dose mostly 114 µM), for the others: at the top dose activity change, negative = inhibition, most hits filed as inhibitors | AID 1645870, 2021 | NTMT1 MTase-Glo SAH luminescence, purified enzyme | 59,000 tested, 2.5% active;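 also: potency is read from the fitted curve at half-maximal effect; plate controls were DMSO vehicle for no effect and no enzyme for full effect; nearly all actives have a fitted effect of over 65% in size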
Target sequence (Q9BV86 whole entry, looked up): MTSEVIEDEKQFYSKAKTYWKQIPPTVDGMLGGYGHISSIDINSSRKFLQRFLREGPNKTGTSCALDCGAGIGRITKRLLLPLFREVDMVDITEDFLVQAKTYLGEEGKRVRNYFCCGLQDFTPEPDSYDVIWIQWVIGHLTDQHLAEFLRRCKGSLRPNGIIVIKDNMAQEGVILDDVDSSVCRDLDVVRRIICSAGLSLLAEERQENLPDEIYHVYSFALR
GPR32 ag – qHTS for Agonists of Human Resolvin D1 Receptor DRV1; Probable G-protein coupled receptor 32 (Homo sapiens), O75388; CHO-K1 GPR32 beta-arrestin PathHunter luminescence, 90 min; zero percent set by DMSO-only wells; activation, % at 76.9 µM; 48,000 tested, 2.5% active; AID 1346428, 2018;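 active = activation of at least 60% and not above a set upper limit, about 1 call in 100 departs from these limits; inconclusive = activation of 40% to 60%, or above that upper limit; inactive = activation under 40%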; also: 0% is about no effect
Target sequence (O75388 whole entry, looked up): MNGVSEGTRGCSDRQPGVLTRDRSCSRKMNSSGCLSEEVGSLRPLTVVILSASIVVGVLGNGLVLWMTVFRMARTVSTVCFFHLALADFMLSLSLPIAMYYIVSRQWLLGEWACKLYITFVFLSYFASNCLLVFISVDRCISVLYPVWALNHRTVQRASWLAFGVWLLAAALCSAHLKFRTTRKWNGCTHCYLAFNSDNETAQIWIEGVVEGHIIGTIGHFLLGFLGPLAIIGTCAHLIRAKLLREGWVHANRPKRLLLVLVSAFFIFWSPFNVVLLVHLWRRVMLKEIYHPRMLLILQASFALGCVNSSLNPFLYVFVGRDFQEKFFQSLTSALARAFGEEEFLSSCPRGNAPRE
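Engineered CHO-K1 line co-expressing GPR32-ProLink and EA-beta-arrestin. Compound treatment lasted 90 min at 37 °C. Luminescence was recorded after 1 h with substrate at ambient temperature, relative to DMSO basal wells.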
OvCa metastasis – Primary qHTS assay for Inhibitors of ovarian cancer metastasis using an organotypic tumor microenvironment (TME) model; SKOV3ip1-GFP adhesion/invasion on 3D omental model, fluorescence; Potency, µM (series often up to 45.8 µM), inactives show top-dose activity change, negative = inhibition, hits mostly inhibitors; 46,000 tested, 0.1% active; AID 1963576, 2024;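 also: potency is read from the fitted curve at half-maximal effect; plate controls were DMSO wells for no effect and tomatine positive control wells for full effect; nearly all actives have a fitted effect of over 65% in size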
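qHTS, 4-pt dose (0.36-46 umol/L); SKOV3ip1-GFP, 1,200 cells/well, no FBS; primary omental fibroblast/mesothelial co-culture 48 h pre-grown; 2 h RT + 16 h 37 C; PBS wash, 4% PFA; GFP count 488/509 nm.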
Sfp PPTase inh – qHTS Assay for Inhibitos of Bacillus subtilis Sfp phosphopantetheinyl transferase (PPTase): Chemistry Optimization Followup; shares compounds with NTMT1 inh; purified Sfp PPTase enzyme activity, qHTS; Potency, µM (titrated, usually from 114 µM), for inactives: top-dose activity change, negative = inhibition, most hits filed as inhibitors; 230 tested, 78% active; AID 540350, 2011
HM489 growth – qHTS for Inhibitos of Bacillus subtilis Sfp phosphopantetheinyl transferase (PPTase): Chemistry Optimization Followup in B. Subtilis HM489; shares compounds with NTMT1 inh; B. subtilis HM489 (acpS-) growth, BacTiter-Glo, 5 h; Potency, µM (highest dose often 114 µM), for inactives: at the top dose activity change, negative = inhibition, most hits filed as inhibitors; 220 tested, 50% active; AID 540353, 2011
Sfp PPTase gel – Gel-Based Assay for Inhibitos of Bacillus subtilis Sfp phosphopantetheinyl transferase (PPTase): Chemistry Optimization Followup | Potency, µM (highest dose often 250 µM), inactives show at the top dose activity change, negative = inhibition, hits mostly inhibitors | purified Sfp PPTase, gel-based product detection | shares compounds with NTMT1 inh | 220 tested, 54% active
Sfp inh SAR2 – qHTS Assay for Inhibitors of Bacillus subtilis Sfp phosphopantetheinyl transferase (PPTase): SAR Round 2; AID 602370, 2012; purified Sfp enzyme, PPTase activity, qHTS; 230 tested, 87% active; shares compounds with NTMT1 inh; Potency, µM (series often up to 57.1 µM), without a hit: top-dose activity change, negative = inhibition, actives largely listed as inhibitors
HSD17B4 counter – Extended Characterization of HPGD Inhibitors: Counterscreen Against HSD17b4. 230 tested, 10% active. purified HSD17B4, estradiol/NAD+, NADH fluorescence. shares compounds with NTMT1 inh. Potency, µM (doses to about 57.1 µM), for inactives: at the top dose activity change, negative = inhibition, most hits filed as inhibitors
ALDH1A1 counter – Extended Characterization of HPGD Inhibitors: Counterscreen Against ALDH1A1; Potency, µM (titrated, usually from 57.1 µM), for inactives: top-dose activity change, negative = inhibition, usual class: inhibitors; 230 tested, 93% active; recombinant ALDH1A1, NADH fluorescence, propionaldehyde/NAD+; shares compounds with NTMT1 inh
NNMT inh – Counterscreen qHTS for Inhibitors of N-terminal methyltransferase 1 (NTMT1): NNMT MTaseGlo assay. shares compounds with NTMT1 inh. 120 tested, 10% active. AID 1645878, 2021. NNMT MTase-Glo luminescence, SAH detection. Potency, µM (series often up to 57.1 µM), for the others: top-dose activity, negative = inhibition, most hits filed as inhibitors
Active calls of the source: *; i = inactive; ? = inconclusive; / = not tested or not shown; ! = repeats disagree; [ ] = dose if it differs, or a comment. Unless noted, calls follow the shape of the dose curve; as a rule, active = well fitted curve in the direction sought with a large enough effect; inconclusive = small, poorly fitted or top-dose-only effect, or another doubt; inactive = no such curve, though single readings can be large; an effect the other way counts as inactive or inconclusive.

SMILES	HTT-AS promoter	HTT prom inh	NTMT1 inh	GPR32 ag	OvCa metastasis	NNMT inh	others
O=C(Nc1cc2cc[nH]c2cn1)c1ccccc1	?	20.7%	21.5µM*!	/	6.6%	14.1µM*
Cc1cccc(-c2[nH]c(C(C)(C)C)nc2-c2ccc3c(c2)OCO3)n1	-30.2%	?	23.9%	/	9.7%	/
CCOc1ccccc1NC(=O)c1c(NCc2ccc(C)o2)sc2c1CCC(C)C2 (stereo not given)	9.0%	-3.1%	-13.9%	10.5	?	/
CCc1nn(C(C)C(=O)N2CCN(c3ccccc3)CC2)c(=O)c2cc3occc3n12 (stereo not given)	-30.6%	-28.7%	-19.8%	-22.4	i	/
Cc1ccc(C)c(N2CCN(C(=O)c3ccc(NC(=O)c4nsc5ccccc45)cc3)CC2)c1	?	-24.5%	-14.9%	-17.9	-6.2%	/
CC1CCCN(c2cc3c(cc2F)c(=O)c(S(=O)(=O)c2cccc(Cl)c2)cn3C)C1 (stereo not given)	-13.5%	-19.6%	-5.9%	-12.1	-0.8%	/
COc1cccc(C(=O)Nc2ccccc2C(=O)OCc2cc(=O)n3c(C)csc3n2)c1	-20.1%	-24.9%	-18.3%	-14.4	i	/
COc1ccc(N2CC(NC(=O)C3CC3)CC2=O)cc1 (stereo not given)	-9.4%	-10.5%	5.3%	-8.6	-12.0%	/
Cc1cc(C)nc(/N=C(\NC#N)N2CCN(c3cccc(C(F)(F)F)c3)CC2)c1	/	/	2.9%	/	/	/	Sfp PPTase inh=?;HM489 growth=41.8µM*;Sfp PPTase gel=?;Sfp inh SAR2=?;HSD17B4 counter=-9.3%;ALDH1A1 counter=24.1µM*
Cc1cc(C)nc(NC(=S)N2CCN(c3nsc4ccccc34)CC2)c1	/	/	?	/	/	/	Sfp PPTase inh=3.73µM*;HM489 growth=?;Sfp PPTase gel=6.31µM*;Sfp inh SAR2=1.02µM*;HSD17B4 counter=-9.9%;ALDH1A1 counter=21.5µM*
COc1cc(F)c(S(=O)(=O)N2CCN(S(=O)(=O)c3ccco3)CC2)c(F)c1	/	/	4.5%	/	/	/
CC(NC(=O)CC(=O)O)C(=O)Nc1ccccc1C(N)=O (stereo not given)	/	/	-15.1%[57.5 µM]	/	/	/
CC(C)(C)Cn1c(N)nc2ccc(-c3[nH]c(C(C)(C)C)nc3-c3ccc(F)cc3)nc21	-31.3%	?	12.6µM*	/	2.8%	14.1µM*
COc1cc2ncnc(Nc3ccc(F)c(Cl)c3)c2cc1NC(=O)/C=C/CN1CCCCC1	/	/	8.91µM*	/	/	?
Cc1cc(C)nc(NC(=S)N2CCN(c3ccc(Cl)nn3)CC2)c1	/	/	?	/	/	/	Sfp PPTase inh=11.8µM*;HM489 growth=20.7%;Sfp PPTase gel=?;Sfp inh SAR2=3.63µM*;HSD17B4 counter=-18.5%;ALDH1A1 counter=19.2µM*
Cc1ccnc(NC(=S)N2CCN(c3ccc(Cl)c(Cl)c3)CC2)c1	/	/	?	/	/	/	Sfp PPTase inh=1.18µM*;HM489 growth=2.64µM*;Sfp PPTase gel=-63.4%;Sfp inh SAR2=0.73µM*;HSD17B4 counter=-10.3%;ALDH1A1 counter=2.41µM*
c1ccc(-c2oc3ncnc(NC[C@@H]4CCCO4)c3c2-c2ccccc2)cc1	-40.0%	?	10µM*	/	-0.8%	?
